High-throughput results as filed in PubChem BioAssay.
An excerpt weighted towards active compounds, which were near 2.2% of everything screened.
APP transl inh: APP translation inhibition; SH-SY5Y APP 5'UTR-luciferase reporter, luminescence; inhibition, % at 2 µM; 0.82% of 190,000 active;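 active means inhibition above a set limit, derived from the sample mean plus 3 SD, cut at about 45% in these data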
KLF5 inhibitor: suppresses KLF5 promoter-driven expression. DLD-1 KLF5 promoter-luciferase reporter, luminescence. inhibition, % at 5 µM. 0.23% of 290,000 active. AID 1700;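 active means inhibition above a per-plate limit of that plate's mean compound inhibition plus 3 SD, cut at about 60% in these data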;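 further: 0% = DMSO wells and 100% = LY294002 at 200 µM; higher means less KLF5 promoter-driven luciferase light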
aSyn 5UTR inh: 5' untranslated region of α-synuclein, MLPCN primary screen; alpha-synuclein 5'UTR reporter, inhibitor activity; inhibition, % (tested at 7.5 µM); 0.82% of 300,000 active; in the data active means inhibition above about 60%;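 further: H4 neuroglioblastoma cells stably carrying SNCA 5'UTR luciferase fusion; 0% = DMSO wells and 100% = positive control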
BaF3 parental: parental Ba/F3 viability inhibition as JAK2V617F counter-screen | CellTiter-Glo ATP luminescence | inhibition, % at 5.6 µM | 1.1% of 220,000 active;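 active means inhibition above a per-campaign cutoff, the mean inhibition of all tested compounds plus 3 SD, cut at about 27% in these data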;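 further: 0% = DMSO wells and 100% = JAK Inhibitor I control wells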
IEC-6 tox: kills IEC-6 intestinal cells in KLF5 counter-screen; IEC-6 cytotoxicity, luminescence viability; inhibition, % at 5 µM; 0.78% of 290,000 active; in the data active means inhibition above about 22%;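 further: 0% = plate median of test compound wells and 100% = cytotoxic reference compound wells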
Ba/F3 V617F tox: loss of viability in JAK2V617F-driven Ba/F3 cells. AID 1446. Ba/F3 EpoR-JAK2V617F viability, ATP luminescence. 1.1% of 220,000 active. inhibition, % at 5.6 µM;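 active means inhibition above the campaign mean plus 3 SD over all tested compounds, cut at about 24% in these data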;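 further: cytokine-independent growth of Ba/F3 cells driven by EpoR plus mutant JAK2; 0% = DMSO-treated cells and 100% = JAK inhibitor I control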
* hit, by the source's call; ! = a repeat was not active.

`Cc1ccc(CNC(=O)Cc2ccc(-c3ccccc3)cc2)cc1` gave APP transl inh -6.1, KLF5 inhibitor -15.2, aSyn 5UTR inh 73.3*, BaF3 parental 0.5, IEC-6 tox 7.8 and Ba/F3 V617F tox -5.3.
For Cc1nn(C)cc1S(=O)(=O)N1CCN(c2ccccc2)CC1 the results were KLF5 inhibitor -20.9, aSyn 5UTR inh 2.8 and IEC-6 tox 1.3.
`CCN1CCN(Cc2ccc(NC(=O)c3ccc(C)c(NC(=O)N4CCNC4=O)c3)cc2C(F)(F)F)CC1` gave KLF5 inhibitor -23.1, aSyn 5UTR inh 66.3*! and IEC-6 tox 4.5.
For C=CCN(C(=O)CN1CCOCC1)c1nc(C)c(-c2ccccc2)s1 the results were APP transl inh -21.3, KLF5 inhibitor -27.4, aSyn 5UTR inh 3.0, BaF3 parental 26.7*, IEC-6 tox -12.3 and Ba/F3 V617F tox 5.8.
Screening CCOc1ccc(NC(=O)N2CCC(NC(=O)C(Cc3ccccc3OC)NC(C)=O)CC2)cc1 (configuration not stated) returned KLF5 inhibitor -33.3, aSyn 5UTR inh 2.1 and IEC-6 tox 0.5.
COc1ccc(N2CCN(C(=O)c3ccc(CS(=O)Cc4ccc(C)cc4)o3)CC2)cc1 (configuration not stated) was read as KLF5 inhibitor -4.2, aSyn 5UTR inh -20.3 and IEC-6 tox 4.0.
Screening Cc1cc(C)c2nc(C)cc(N/N=C/c3ccc(O)cc3)c2c1 returned KLF5 inhibitor -36.4, aSyn 5UTR inh 112.1* and IEC-6 tox 21.8.
Screening O=C(NNC(=O)c1ccc([N+](=O)[O-])o1)c1ccccc1 returned APP transl inh -11.6, KLF5 inhibitor -6.6, aSyn 5UTR inh -34.2, BaF3 parental -3.8, IEC-6 tox 1.8 and Ba/F3 V617F tox -1.9.
Screening C/C(=N\NC(=O)COc1ccccc1-c1ccccc1)c1cccnc1 returned APP transl inh 16.1, KLF5 inhibitor 7.7, aSyn 5UTR inh 18.9, BaF3 parental 0.6, IEC-6 tox 7.5 and Ba/F3 V617F tox -1.3.
Cc1ccc(S(=O)(=O)N2CCN(c3ccccc3)CC2)c(C)c1 was read as KLF5 inhibitor -21.9, aSyn 5UTR inh -17.1 and IEC-6 tox -0.6.
Screening COc1ccc(N/C(N)=N/c2nc(CSc3nnc(C)s3)cc(=O)[nH]2)cc1 returned APP transl inh 15.5, KLF5 inhibitor -5.1, aSyn 5UTR inh 3.9, BaF3 parental 13.2, IEC-6 tox 5.0 and Ba/F3 V617F tox 4.4.
CC1CCc2c(nc3sc4c(c3c2N)CCCC4)C1 (configuration not stated) was read as APP transl inh -65.2, KLF5 inhibitor -47.8, aSyn 5UTR inh -125.1, BaF3 parental 2.6, IEC-6 tox 8.9 and Ba/F3 V617F tox -5.0.
For Oc1ccc(/C=N/Nc2nc(N3CCCCCC3)nc(N3CCCCCC3)n2)c(O)c1 the results were APP transl inh 4.9, KLF5 inhibitor -10.7, aSyn 5UTR inh 20.7, BaF3 parental 33.9*, IEC-6 tox 0.5 and Ba/F3 V617F tox 47.5*.
`CCOC(=O)c1[nH]c(C)c(C(=O)NCC2CCCO2)c1C` (configuration not stated) gave APP transl inh -12.4, KLF5 inhibitor 11.5, aSyn 5UTR inh 9.7, BaF3 parental 4.8, IEC-6 tox 1.9 and Ba/F3 V617F tox -1.7.
O=S(=O)(c1ccc2ccccc2c1)N1CCc2ccccc21 was read as KLF5 inhibitor -21.4, aSyn 5UTR inh 32.5 and IEC-6 tox 1.2.
Screening Cc1c(NS(=O)(=O)c2cc(C(=O)NCc3ccco3)cc(Cl)c2Cl)c(=O)n(-c2ccccc2)n1C returned aSyn 5UTR inh -0.2.
For Cc1ccc(NC(=O)/C(=C/c2cccs2)NC(=O)c2ccco2)cc1 the results were APP transl inh 3.3, KLF5 inhibitor -11.3, aSyn 5UTR inh 2.1, BaF3 parental 29.3*, IEC-6 tox -2.0 and Ba/F3 V617F tox -2.6.
COc1ccccc1NC(=O)C(CC=C(Cl)Cl)C(C)=O (configuration not stated) was read as APP transl inh 4.6, KLF5 inhibitor 2.1, aSyn 5UTR inh 0.4, BaF3 parental 39.1*, IEC-6 tox 4.1 and Ba/F3 V617F tox -6.8.
For CCOc1ccc(NS(=O)(=O)c2ccc(C(=O)N3CCN(c4ncccn4)CC3)cc2)cc1 the results were APP transl inh 5.8, KLF5 inhibitor -16.4, aSyn 5UTR inh 14.7, BaF3 parental 31.3*, IEC-6 tox 0.1 and Ba/F3 V617F tox 20.8.
For CCN1CCN(c2nc(Nc3ccccc3F)nc(N)c2[N+](=O)[O-])CC1 the results were KLF5 inhibitor -22.9, aSyn 5UTR inh 19.5, BaF3 parental -4.2, IEC-6 tox 2.5 and Ba/F3 V617F tox -5.2.
For CCCNC(=S)N1CCC(NC(=O)Nc2ccc(C)cc2)CC1 the results were APP transl inh -9.3, KLF5 inhibitor -40.1, aSyn 5UTR inh -0.1, BaF3 parental 4.7, IEC-6 tox -2.4 and Ba/F3 V617F tox -0.8.
Screening CCNC(=O)N1c2ccc(OCC)cc2C(C)=CC1(C)C returned APP transl inh 2.3, KLF5 inhibitor 3.5, aSyn 5UTR inh -19.0, BaF3 parental 3.4, IEC-6 tox 1.4 and Ba/F3 V617F tox -0.4.
For COC(=O)c1cc(-c2c(-c3cc(OC)c(OC)c(OC)c3)noc2C)cc([N+](=O)[O-])c1 the results were KLF5 inhibitor -24.0, aSyn 5UTR inh 20.8 and IEC-6 tox 0.5.
Cc1nc2cc(-c3ccc(Cl)cc3)nn2c(C)c1CCC(=O)NC(C)c1ccc2c(c1)OCCO2 (configuration not stated) was read as APP transl inh 40.6, KLF5 inhibitor 2.9, aSyn 5UTR inh 73.8*, BaF3 parental 7.4, IEC-6 tox -4.8 and Ba/F3 V617F tox -0.3.
For CCN(CC)CCOC(=O)CCc1cccc2ccccc12 the results were APP transl inh 26.2, KLF5 inhibitor -27.3, aSyn 5UTR inh 10.2, BaF3 parental 1.0, IEC-6 tox -3.6 and Ba/F3 V617F tox -0.5.
`O=C(NCc1cccnc1)c1ccc(S(=O)(=O)N2CCCCC2)cc1` gave APP transl inh 17.8, KLF5 inhibitor 0.5, aSyn 5UTR inh 20.3, BaF3 parental 4.5, IEC-6 tox -3.6 and Ba/F3 V617F tox -1.1.
Screening Cc1nc(N/N=C\c2ccc3c(c2)OCO3)sc1C returned KLF5 inhibitor -141.5, aSyn 5UTR inh -128.5 and IEC-6 tox 5.9.
Screening CCCc1sc(N/N=C/c2ccccn2)nc1-c1ccc(Br)cc1 returned APP transl inh -104.5, KLF5 inhibitor -0.9, aSyn 5UTR inh 81.8*, BaF3 parental 12.6, IEC-6 tox 1.8 and Ba/F3 V617F tox 5.4.
Cc1ccccc1-c1nc(CN2CCC(C(=O)NC3CC3)CC2)c(C)o1 was read as KLF5 inhibitor -4.4, aSyn 5UTR inh 3.6 and IEC-6 tox 5.5.
`Cc1[nH][nH]c(=O)c1C(c1c(C)[nH][nH]c1=O)c1cn(Cc2ccccc2Cl)c2ccccc12` gave APP transl inh 48.7*, KLF5 inhibitor -2.1, aSyn 5UTR inh 8.9, BaF3 parental 2.3, IEC-6 tox -1.3 and Ba/F3 V617F tox 1.2.
O=C(CNC(=O)c1ccccc1O)N/N=C/c1cc(Br)ccc1OC(=O)/C=C/c1ccco1 was read as APP transl inh 23.7, KLF5 inhibitor 14.9, aSyn 5UTR inh 68.1*, BaF3 parental 3.3, IEC-6 tox -5.3 and Ba/F3 V617F tox -1.1.
